Results filed as inconclusive are left out. Activity calls are given as the source filed them. The calls were made as follows: active = hit-call score of the fitted dose curve at least 0.9, where 1 is the maximum; inconclusive = response in the unintended direction; inactive = score below 0.9.

In this assay the target is Estrogen receptor (Homo sapiens) (UniProt P03372). Kind of assay: CCTE_Deisenroth_AIME_384WELL_LUC_Inactive: CCTE's 384-well Estrogen Receptor Transactivation Assay without AIME metabolic competence (ERTA luciferase; metabolism negative), Deisenroth Lab (AID 2284038).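 Also: hits raise estrogen receptor luciferase signal so potencies reflect agonists.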 As for the experimental part: CCTE_Deisenroth_AIME_384WELL (AIME metabolism assay) is a cell-based, single-readout assay that uses VM7Luc4E2, a human mammary gland/breast cell line, with measurements taken at 24 hour after chemical dosing in a 384-well plate.CCTE_Deisenroth_AIME_384WELL_LUC_Inactive is one of four assay components measured or calculated from the CCTE_Deisenroth_AIME_384WELL assay. It is designed to make measurements of luciferase induction, a form of inducible reporter, as detected with bioluminescence signals by luciferase-coupled ATP quantitation technology.CCTE_Deisenroth_AIME_384WELL_LUC_Inactive is a component of the CCTE_Deisenroth_AIME_384WELL assay that measures the effect of retroftting the VM7Luc ERTA assay with the Alginate Immobolization of Metabolic Enzymes (AIME) metabolism method. AIME is optimized to impart phase I hepatic metabolism using phenobarbital/beta-naphthoflavone induced hepatic S9 from male Sprague Dawley rats. Parent chemicals are incubated for 2 hours in the AIME assay prior to transfer to the VM7Luc ERTA assay plate. […] This endpoint evaluates reporter induction in metabolism negative mode. Using a type of inducible reporter in VM7Luc cells, gain-of-signal activity can be used to understand changes in the reporter gene as they relate to xenobiotic metabolism and the gene ESR1. This assay endpoint, CCTE_Deisenroth_AIME_384WELL_LUC_Inactive, was analyzed in the positive analysis fitting direction relative to 17beta-estradiol as the positive control in the ERTA assay. To generalize the intended target to other relatable targets, this assay endpoint is annotated to the nuclear receptor intended target family, where the subfamily is steroidal.
Sequence of Estrogen receptor (Homo sapiens) (P03372 whole entry, looked up): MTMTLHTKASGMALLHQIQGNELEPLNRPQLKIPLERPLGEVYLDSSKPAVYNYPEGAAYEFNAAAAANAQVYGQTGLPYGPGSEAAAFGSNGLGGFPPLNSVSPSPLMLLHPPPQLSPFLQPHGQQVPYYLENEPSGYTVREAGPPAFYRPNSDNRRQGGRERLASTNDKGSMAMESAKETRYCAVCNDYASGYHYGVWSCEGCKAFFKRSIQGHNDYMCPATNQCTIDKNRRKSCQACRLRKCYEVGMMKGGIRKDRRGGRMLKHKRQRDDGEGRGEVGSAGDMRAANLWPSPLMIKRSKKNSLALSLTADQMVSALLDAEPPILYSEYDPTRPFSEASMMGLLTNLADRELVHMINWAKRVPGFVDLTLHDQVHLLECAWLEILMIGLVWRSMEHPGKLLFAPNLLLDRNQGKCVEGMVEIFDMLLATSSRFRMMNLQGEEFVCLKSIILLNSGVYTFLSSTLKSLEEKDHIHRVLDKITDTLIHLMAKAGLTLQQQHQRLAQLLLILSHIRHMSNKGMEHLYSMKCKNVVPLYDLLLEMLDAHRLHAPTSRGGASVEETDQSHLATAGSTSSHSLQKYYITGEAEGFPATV
The AIME procedure consists of a preparative "pre-stamping" step using a barium chloride/poly-L-lysine (PLL) solution followed by "stamping" the lid in alginate-hepatic S9 (metabolism positive) or alginate-water (metabolism negative) to form microspheres. Once stamping is completed, the AIME lids are placed in duplicate microplates (metabolism positive or negative) containing chemical solutions and incubated for two hours to facilitate metabolic reactions. The conditioned medium, containing parent chemical or metabolites, is then transferred to the cell-based VM7Luc Estrogen Receptor Transactivation Assay (ERTA) for 24 hours. A typical experimental design tests a 10-point concentration series (0.002 - 200 uM) for 8 compounds (96-well format)1 or 32 compounds (384-well format)2 in single technical replicate. AIME assay controls include trans-stilbene (bioactivated control) and ethylparaben (bioinactivated control). ERTA assay plate controls include 17-beta estradiol (positive control) and DMSO (solvent control). Experiments typically comprise a minimum of four experimental replicates (n=4).
Broadly, the AC50 is the midpoint of the concentration-response curve, whichever way the signal moves. Consider `CCCOC(=O)c1cc(O)c(O)c(O)c1`, for which the AC50 is 43.6 µM (active).
The same measure, in the same setting: then `O=C(O)Cn1c(=O)n(Cc2ccc(Br)cc2F)c(=O)c2ccc(Cl)cc21`, with 106 µM (active).
For `OC12N=C(c3ccccc3)SC1Cc1cc(Cl)ccc12` (stereo not drawn), the molecule was called inactive.
The same measure, in the same setting: the result for `O=C(Nc1ccc(Cl)cc1)Nc1ccc(Cl)c(Cl)c1` reads “inactive”; that for `Cc1oc2c(NC(=O)c3c(Cl)cccc3Cl)cccc2c1C(C)(C)O`, “inactive”; that for `c1ccc2ccccc2c1`, “inactive”.
For the molecule `CCCCCCCCN(C)CCCCCCCC`, the result was inactive.
The same measure, in the same setting: the result for `Cc1c2ccccc2c(C)c2c1ccc1ccccc12` reads “inactive”; that for `CC(C)(C)c1cc(/C=C2\SC(N)=NC2=O)cc(C(C)(C)C)c1O`, “inactive”.
For the molecule `CCCCCCCCOC(=O)c1cc(O)c(O)c(O)c1`, the molecule was called inactive.
The same measure, in the same setting: the result for `CCCCCCCCCCCO` reads “inactive”; that for `Cc1ccc(C(C)C)cc1`, “inactive”.
Take `OCCO`: the half-maximal activity concentration (AC50) was 19.8 µM (active).
For the molecule `COc1cccc([C@H](O)C2CCN(CCc3ccc(F)cc3)CC2)c1OC`, the call was inactive.
Still for that read-out and setting: then `COCC(C)OCC(C)OCC(C)O` (stereo not drawn), with “inactive”; and `Cc1cn([C@H]2C[C@H](N=[N+]=[N-])[C@@H](CO)O2)c(=O)[nH]c1=O`, with “inactive”; and `O=c1[nH]sc2ccccc12`, with “inactive”.
The same measure, in the same setting: the result for `CCN(CC)C(=O)c1cc(S(=O)(=O)Cc2ccccc2)c(N2CCC(c3ccccc3)CC2)cc1N(CC)CCN(C)C` reads “inactive”.
